From PubChem BioAssay come the findings set out here.

The source made the active and inactive calls.

Experiment [1] deals with Human papillomavirus type 1a protein E7 (residues 44-93). The experiment in a line: small molecules binding HPV E7 44-93 – biochemical, small-molecule microarray, residues 44-93, 635 nm fluorescence, primary screen (AID 1108).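 Also: E7 fragment applied at 1 µg/mL in TBST for 1 h at 4 C; score combines spot fluorescence with its signal to noise ratio.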 The following applies: fluorescence 635 nm, higher = more signal.
Experiment [2] is described as follows: hepatitis C replication reporter changes, two-sided – Huh7 cells, luciferase reporter, HCV replication inhibitor project, primary screen (AID 1109).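 Also: huh7 hepatoma cells harbouring a luciferase neomycin HCV replicon reporter; luciferase luminescence as measure of HCV replicon replication; test concentration not given here.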 The note with it: Huh7 HCV replicon luciferase reporter, 48 h; higher = more signal. On the technique in general: In a reporter assay the amount or activity of a reporter protein is the signal.
Experiment [3] has as its target Left-right determination factor 2 (Homo sapiens) (UniProt O00292). The experiment in a line: small molecules binding LEFTY2 protein – biochemical, small-molecule microarray, 635 nm fluorescence scan, primary screen (AID 1110). The note with it: higher = more signal.
Experiment [4] has as its target Calmodulin-1 (Homo sapiens) (UniProt P0DP23). The experiment in a line: small molecules binding calmodulin-1 with EGTA – biochemical, small-molecule microarray, Cy5-labelled CALM1, profiling panel (AID 1111).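 Also: labelled calmodulin applied in Tris saline Tween buffer holding calcium plus EGTA and DTT.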 The following applies: Cy5-CALM1 binding fluorescence, higher = more signal.
The target is the same in experiment [5]. The experiment in a line: small molecules binding Ca-loaded calmodulin-1 – biochemical, small-molecule microarray, Cy5-labelled CALM1, plus calcium, artefact control for SMM control-protein annotation, profiling panel (AID 1112).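 Also: score merges spot fluorescence with signal to noise from triplicate slides.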 The following applies: Cy5-CALM1 binding fluorescence, higher = more signal.
Experiment [6] can be described thus: probe aWnt5a binding to arrayed compounds – biochemical, biotinylated probe, 635/667 nm fluorescence, primary screen (AID 1113).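 Also: score merges 667 nm fluorescence intensity with signal-to-noise per printed feature.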 The note with it: small-molecule microarray, higher = more signal.
Experiment [7] can be described thus: probe aShh binding to arrayed compounds – biochemical, biotinylated probe, 635/667 nm fluorescence, primary screen (AID 1114).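 Also: probe is biotin-labelled aShh protein from a stem cell growth factor screen; measures binding of labelled protein to compounds printed on the slide; score merges feature fluorescence at 667 nm with signal-to-noise.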 The note with it: small-molecule microarray, higher = more signal.
Experiment [8] is described as follows: probe aNog binding to arrayed compounds – biochemical, biotinylated probe, 635/667 nm fluorescence, primary screen (AID 1115).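 Also: probe is biotinylated aNog protein used at 0.15 µg/mL for 1 h at 4 C; z-score combines 667 nm fluorescence of each spot with its signal to noise.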 The following applies: small-molecule microarray, higher = more signal.
Experiment [9] addresses Torsin-1A-interacting protein 1 (Homo sapiens) (UniProt Q5JTV8). The experiment in a line: compound microarray binding of lysate hLAP1 – cell lysate, small-molecule microarray, COS7 lysate, 635/667 nm fluorescence, primary screen (AID 1116). The note with it: 635 nm fluorescence, higher = more signal.
Experiment [10] deals with Alpha-bungarotoxin (Bungarus multicinctus) (UniProt P60615). The experiment in a line: compounds binding labelled alpha-BTX control protein – biochemical, small-molecule microarray, Alexa647 label, 635/667 nm fluorescence, artefact control for SMM control protein annotation, profiling panel (AID 1117). The note with it: alpha-BTX-A647 binding fluorescence, higher = more signal.
Sequence of Alpha-bungarotoxin (Bungarus multicinctus) (P60615 whole entry, looked up): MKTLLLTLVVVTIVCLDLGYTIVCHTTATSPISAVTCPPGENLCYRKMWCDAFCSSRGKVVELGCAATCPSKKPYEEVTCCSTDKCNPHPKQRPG

The target in the next experiment is Albumin (Bos taurus) (UniProt P02769). The experiment in a line: compounds binding labelled BSA control protein – biochemical, small-molecule microarray, Alexa647 label, 635/667 nm fluorescence, artefact control for SMM control protein annotation, profiling panel (AID 1118).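 Also: score merges 667 nm emission intensity and signal-to-noise per printed compound spot.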 The note with it: BSA-A647 binding, fluorescence 635 nm, higher = more signal.
Sequence of Albumin (Bos taurus) (P02769 whole entry, looked up): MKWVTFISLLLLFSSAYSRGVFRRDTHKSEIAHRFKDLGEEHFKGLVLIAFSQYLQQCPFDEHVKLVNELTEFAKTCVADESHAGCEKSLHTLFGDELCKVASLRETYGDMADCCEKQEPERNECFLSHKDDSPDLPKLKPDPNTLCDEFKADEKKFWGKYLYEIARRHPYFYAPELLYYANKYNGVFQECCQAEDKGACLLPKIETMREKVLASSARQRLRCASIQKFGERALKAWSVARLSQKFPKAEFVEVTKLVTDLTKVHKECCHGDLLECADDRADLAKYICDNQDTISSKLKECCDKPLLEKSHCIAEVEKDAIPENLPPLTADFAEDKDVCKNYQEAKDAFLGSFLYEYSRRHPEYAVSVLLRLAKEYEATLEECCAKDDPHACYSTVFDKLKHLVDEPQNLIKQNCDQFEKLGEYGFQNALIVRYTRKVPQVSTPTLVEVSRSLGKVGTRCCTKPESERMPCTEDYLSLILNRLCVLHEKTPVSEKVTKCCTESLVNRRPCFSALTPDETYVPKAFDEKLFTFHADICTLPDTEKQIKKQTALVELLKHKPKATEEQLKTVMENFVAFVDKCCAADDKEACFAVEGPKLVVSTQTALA
The nature of experiment [11]: probe aXIP binding to arrayed compounds – biochemical, NeuroSMM set, 635/667 nm fluorescence, primary screen (AID 1119).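 Also: probe is the protein aXip251-270 applied at 1 µg/mL to compound-printed slides; binding of probe to printed compounds measured as 667 nm fluorescence plus signal to noise.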 The note with it: small-molecule microarray, higher = more signal, called active from +8 up or from −8 down.
The nature of experiment [12]: probe aNOTCH3 binding on compound microarray – biochemical, small-molecule microarray, 635/667 nm fluorescence, primary screen (AID 1120).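 Also: probe is a biotin-tagged antibody raised against NOTCH3 rather than NOTCH3 protein; score merges spot fluorescence near 667 nm with spot signal to noise.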 The note with it: higher = more signal.
Experiment [13] is described as follows: probe aNOTCH2 binding on compound microarray – biochemical, small-molecule microarray, 635/667 nm fluorescence, primary screen (AID 1121).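 Also: score merges feature fluorescence read at 667 nm with its signal to noise.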 The following applies: higher = more signal.
The target of experiment [14] is Carbonic anhydrase 2 (Homo sapiens) (UniProt P00918). The experiment in a line: compounds binding carbonic anhydrase 2 – biochemical, small-molecule microarray, Alexa647-labelled CAII, profiling panel (AID 1122). The note with it: CAII-A647 binding fluorescence, higher = more signal.
A short description of experiment [15]: COS7 lysate on small-molecule microarray, probe aHis, 635 nm (AID 1123).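 Also: z-score combines 667nm fluorescence intensity with signal-to-noise per printed compound spot.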 The following applies: COS7 cell lysate, fluorescence, higher = more signal.
The nature of experiment [16]: probe aLAP1 signal on lysate-treated microarray – cell lysate, small-molecule microarray, COS7 lysate, primary screen (AID 1124).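 Also: lysate comes from COS7 cells expressing LAP1 and is applied at 0.3 µg/mL; score merges spot fluorescence near 667 nm with signal-to-noise over triplicate slides.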 The following applies: probe aLAP1, fluorescence, higher = more signal.
For a further experiment, the system named is Sam68 (KHDRBS1). The experiment in a line: compounds binding KHDRBS1 protein – biochemical, small-molecule microarray, 635 nm fluorescence, primary screen (AID 1125).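 Also: score merges 667 nm channel intensity with signal to noise over triplicate slides.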 The following applies: higher = more signal.
The test system of experiment [17] is Chordin-like protein 2 (CHRDL2). The experiment in a line: compounds binding chordin-like 2 – biochemical, small-molecule microarray, 635 nm fluorescence, primary screen (AID 1126).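 Also: printed compound slides probed with Chrdl2 protein at 4 µg/mL for 1 h at 4 C; score merges 667 nm emission intensity with signal to noise over three replicate slides.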 The note with it: fluorescence 635 nm, higher = more signal.
The target of experiment [18] is Concanavalin-A (Canavalia ensiformis) (UniProt P02866). The experiment in a line: compounds binding concanavalin A lectin – biochemical, small-molecule microarray, Alexa647 label, 635 nm, artefact control for SMM control protein annotation, primary screen (AID 1127).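 Also: z combines 667 nm emission intensity with signal-to-noise across three replicate slides.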 The note with it: ConA-A647 binding fluorescence, higher = more signal.
Sequence of Concanavalin-A (Canavalia ensiformis) (P02866 whole entry, looked up): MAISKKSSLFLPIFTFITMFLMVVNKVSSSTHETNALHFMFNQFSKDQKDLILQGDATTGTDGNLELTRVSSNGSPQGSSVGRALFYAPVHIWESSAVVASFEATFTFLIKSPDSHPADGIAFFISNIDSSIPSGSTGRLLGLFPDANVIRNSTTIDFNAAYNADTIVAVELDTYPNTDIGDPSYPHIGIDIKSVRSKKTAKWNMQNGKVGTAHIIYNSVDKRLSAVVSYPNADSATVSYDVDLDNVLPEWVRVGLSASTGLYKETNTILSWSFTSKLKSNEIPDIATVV

Sequence of Left-right determination factor 2 (Homo sapiens) (O00292 whole entry, looked up): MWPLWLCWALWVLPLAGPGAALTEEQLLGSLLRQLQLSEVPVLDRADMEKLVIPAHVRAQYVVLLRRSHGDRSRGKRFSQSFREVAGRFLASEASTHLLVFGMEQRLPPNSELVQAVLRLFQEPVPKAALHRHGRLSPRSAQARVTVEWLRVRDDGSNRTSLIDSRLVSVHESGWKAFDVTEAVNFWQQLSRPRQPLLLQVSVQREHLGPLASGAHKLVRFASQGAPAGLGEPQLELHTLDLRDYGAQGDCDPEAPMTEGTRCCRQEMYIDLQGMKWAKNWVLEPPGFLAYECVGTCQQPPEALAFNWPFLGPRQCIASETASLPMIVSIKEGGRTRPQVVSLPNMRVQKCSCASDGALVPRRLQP
Sequence of Torsin-1A-interacting protein 1 (Homo sapiens) (Q5JTV8 whole entry, looked up): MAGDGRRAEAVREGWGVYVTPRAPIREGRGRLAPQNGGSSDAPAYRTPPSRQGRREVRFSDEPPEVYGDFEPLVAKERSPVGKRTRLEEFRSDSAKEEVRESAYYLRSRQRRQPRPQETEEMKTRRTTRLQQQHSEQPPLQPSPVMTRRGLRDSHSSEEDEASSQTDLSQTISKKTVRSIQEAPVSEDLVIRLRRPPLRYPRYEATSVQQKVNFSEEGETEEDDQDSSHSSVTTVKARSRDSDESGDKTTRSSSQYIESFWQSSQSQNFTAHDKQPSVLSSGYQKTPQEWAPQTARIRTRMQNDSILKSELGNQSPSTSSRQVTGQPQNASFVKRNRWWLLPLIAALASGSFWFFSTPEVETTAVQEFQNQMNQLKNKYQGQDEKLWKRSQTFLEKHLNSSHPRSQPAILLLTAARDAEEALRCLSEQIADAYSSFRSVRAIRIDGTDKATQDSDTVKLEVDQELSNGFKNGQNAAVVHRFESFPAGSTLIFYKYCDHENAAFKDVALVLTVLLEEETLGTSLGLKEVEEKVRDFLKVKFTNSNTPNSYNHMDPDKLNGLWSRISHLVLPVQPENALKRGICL

As to `Cc1ccc(S(=O)(=O)N2C[C@@H](C(=O)O)[C@H](Sc3ccccc3)C[C@H]2c2ccccc2)cc1`, the composite z-score in experiment [1] is 1.14; in experiment [3], 0.0026; in experiment [4] it was 1.61; in experiment [5], -0.127; in experiment [6] it was 0.0775; in experiment [7], 0.0684. In addition, the composite z-score in experiment [8] stood at 1.45; in experiment [9], 1.97; in experiment [10] it was 0.729; with Albumin (Bos taurus), 0.855; in [12], 0.418; in experiment [13] it was 0.0456. Further, the composite z-score in experiment [14] is 0.732; in experiment [15], 1.99; in experiment [16], 0.89; in the experiment on Sam68 (KHDRBS1) it was 1.29; in [17], -0.75; in experiment [18], 1.13. This molecule came in with a z-score in [2] of -0.697. Also, the composite Z-score in experiment [11] was -0.202 (inactive).

As for `CN1C(=O)C2C=CC(C(O)C=Cc3ccc([N+](=O)[O-])cc3)N(Nc3ccccc3)C2C1=O` (stereo not given), the composite z-score in experiment [1] was 1.31; in experiment [3], 0.407; in [4], 0.447; in experiment [5], -0.384; in experiment [6], 0.0182; in experiment [7], 0.207. The composite z-score in [8] was -0.175; in [9], 0.582; in [10], 0.627; with Albumin (Bos taurus), 0.988; in experiment [12] it was 0.255; in experiment [13], -0.0894. Further, the composite z-score was 0.624 in experiment [14]; 1.21 in experiment [15]; 0.19 in experiment [16]; 1.3 in the experiment on Sam68 (KHDRBS1); 0.674 in experiment [17]; 0.988 in experiment [18]. In addition, the z-score in [2] is 0.599. In addition, the composite Z-score in [11] is 0.268 (inactive).

Turning to `CCOC(=O)C1=CC[C@H]2C(=O)N(c3ccccc3)C(=O)[C@@H]12`, the composite z-score in experiment [1] was 1.51; in experiment [3], 0.791; in [4], 0.802; in experiment [5] it was -0.513; in experiment [6] it was 0.027; in experiment [7], -0.0793. In addition, the composite z-score in [8] was 1.15; in [9], 1.14; in [10], 0.203; with Albumin (Bos taurus), 0.916; in experiment [12], 0.0893; in [13] it was -0.046. In addition, the composite z-score in experiment [14] amounted to 0.848; in [15] it was 2.7; in [16], 0.786; in the experiment with Sam68 (KHDRBS1) it was 1.31; in experiment [17], 0.613; in experiment [18], 1.05. Besides, in [2], the z-score was -1.36. Also, in [11], the composite Z-score is 1.58 (inactive).

Take `O=C1NC(=O)C2C1C=CC(C(O)c1ccc(I)cc1)N2Nc1ccccn1` (stereo not given): the composite z-score in experiment [1] was -0.409; in [3] it was 0.379; in [4], 0.532; in experiment [5], 0.267; in experiment [6], 0.0136; in experiment [7] it was 0.282. Further, the composite z-score was 0.0403 in experiment [8]; -0.593 in experiment [9]; 0.636 in experiment [10]; 0.898 with Albumin (Bos taurus); -0.0677 in [12]; -0.0026 in experiment [13]. Also, the composite z-score is 0.819 in experiment [14]; 2.35 in [15]; 1.48 in experiment [16]; -0.302 in the experiment on Sam68 (KHDRBS1); 0.37 in experiment [17]; 0.445 in experiment [18]. Moreover, in experiment [2], the z-score was -0.533. Further, the composite Z-score in [11] was 0.369 (inactive).

Turning to `C=CCNC(=O)[C@@H]1[C@H]2C(=O)O[C@H](c3ccccc3)[C@H](c3ccccc3)N2[C@H](c2ccc(OCCO)cc2)[C@@]12C(=O)N(C(=O)OCCOC)c1ccc(C#CCC(C(=O)OC)C(=O)OC)cc12`, the composite z-score in [1] was 0.805; in [3], 0.969; in experiment [4], 1.61; in experiment [5] it was 0.105; in experiment [6], -0.0302; in experiment [7], 0.199. The composite z-score in experiment [8] was 0.804; in [9] it was 1.03; in [10] it was 1.26; with Albumin (Bos taurus) it was 0.371; in experiment [12], 0.199; in experiment [13], 0.0278. The composite z-score in [14] turned out to be 0.637; in [15], 1.37; in [16], 1.05; in the experiment with Sam68 (KHDRBS1), 1.31; in [17] it was 0.665; in experiment [18], 1.09. Besides, in [2], the z-score is -1.5. In addition, in experiment [11], the composite Z-score is 0.0558 (inactive).

Take `O=C1C[C@@](C(=O)NCc2ccccc2)(c2ccc([N+](=O)[O-])cc2)[C@@H](c2ccc(CO)cc2)N1CC12CC3CC(CC(C3)C1)C2`: the composite z-score in experiment [1] was 1.37; in experiment [3], 0.31; in experiment [4] it was 0.35; in experiment [5], 0.159; in experiment [6] it was -0.101; in experiment [7] it was -0.512. Moreover, the composite z-score was -0.374 in experiment [8]; 0.538 in [9]; 0.766 in [10]; -0.0057 with Albumin (Bos taurus); -0.128 in [12]; -0.14 in [13]. Besides, the composite z-score came to 0.479 in experiment [14]; 1.37 in experiment [15]; 2.12 in experiment [16]; 1.31 in the experiment on Sam68 (KHDRBS1); 0.119 in experiment [17]; 0.89 in experiment [18]. In addition, the z-score in experiment [2] was -2.95. In addition, the composite Z-score in [11] was -0.36 (inactive).
